Compounds with a hit are over-represented: about 11% of the library has one in this group of screens.
VDR inh: Inhibitors of the vitamin D receptor (VDR): qHTS; VDR-SRC2-3 peptide fluorescence polarization, 2 h; Potency, µM, inactives show max response, negative = inhibition, hits mostly inhibitors; actives 0.93% (n = 400,000); AID 504847, 2011; further: on the % scale 0 is the no-effect control and ±100 the full control effect
Target sequence (P11473 whole entry, looked up): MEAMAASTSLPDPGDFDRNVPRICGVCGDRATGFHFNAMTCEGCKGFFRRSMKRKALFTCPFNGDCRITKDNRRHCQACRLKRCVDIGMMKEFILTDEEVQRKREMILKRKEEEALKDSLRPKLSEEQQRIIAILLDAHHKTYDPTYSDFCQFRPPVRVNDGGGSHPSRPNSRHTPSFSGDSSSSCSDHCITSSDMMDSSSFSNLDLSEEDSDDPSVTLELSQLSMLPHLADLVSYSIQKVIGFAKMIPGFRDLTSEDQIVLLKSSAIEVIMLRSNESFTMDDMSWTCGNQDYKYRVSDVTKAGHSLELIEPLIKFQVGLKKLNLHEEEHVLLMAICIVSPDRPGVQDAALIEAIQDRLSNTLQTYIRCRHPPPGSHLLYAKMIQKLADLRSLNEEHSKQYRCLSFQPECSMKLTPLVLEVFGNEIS
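Fluorescence polarization assay measuring small-molecule disruption of VDR binding to the coregulator peptide SRC2-3. Compounds were pin-transferred (23 nl) into the reagent mix and incubated 2 h at room temperature before reading.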
JMJD2A Tudor inh: qHTS Assay for Inhibitors of JMJD2A-Tudor Domain. Potency, µM (highest dose often 114 µM), for inactives: top-dose activity change, negative = inhibition, actives largely listed as inhibitors. AlphaScreen JMJD2A-Tudor / H3K4me3 peptide binding. Lysine-specific demethylase 4A (Homo sapiens), O75164. AID 504339, 2011. actives 4.4% (n = 390,000); further: on the % scale 0 is the no-effect control and ±100 the full control effect; nearly all actives have a fitted effect of over 50% in size
PLK1 PBD block: qHTS for Inhibitors of PLK1-PDB (polo-like kinase 1 - polo-box domain): Primary Screen; Serine/threonine-protein kinase PLK1 (Homo sapiens), P53350; Plk1 PBD binding of FITC phosphopeptide, fluorescence polarization; Potency, µM, for inactives: max response, negative = inhibition, hits mostly inhibitors; actives 2.8% (n = 360,000); further: series mostly up to about 57 µM; on the % scale 0 is the no-effect control and ±100 the full control effect; nearly all actives have a fitted effect of over 65% in size
HP1b chromo inh: HTS for Inhibitors of HP1-beta Chromodomain Interactions with Methylated Histone Tails; Chromobox protein homolog 1 (Homo sapiens), P83916; AlphaScreen HP1-beta / biotin-H3K9me3 peptide binding; Potency, µM (top dose mostly 114 µM), without a hit: at the top dose activity change, negative = inhibition, actives largely listed as inhibitors; actives 0.56% (n = 390,000); AID 540317, 2011; further: nearly all actives have a fitted effect of over 70% in size
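Compound inhibition of the preformed complex between 50 nM HP1-beta and 50 nM biotinylated H3K9me3 peptide was read by AlphaScreen. Buffer was PBS pH 7.4 with 0.01% Tween-20. Incubations ran 30 min at room temperature, with 10 ug/mL donor/acceptor beads.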
G9a block: qHTS Assay for Inhibitors of Histone Lysine Methyltransferase G9a | AID 504332, 2011 | G9a H3K9 monomethylation, AlphaScreen, 2 h | actives 8.8% (n = 350,000) | Potency, µM (titrated, usually from 102 µM), without a hit: top-dose activity, negative = inhibition, usual class: inhibitors; further: on the % scale 0 is the no-effect control and ±100 the full control effect; nearly all actives have a fitted effect of over 75% in size
Target sequence (Q96KQ7 913-1193 limits assumed): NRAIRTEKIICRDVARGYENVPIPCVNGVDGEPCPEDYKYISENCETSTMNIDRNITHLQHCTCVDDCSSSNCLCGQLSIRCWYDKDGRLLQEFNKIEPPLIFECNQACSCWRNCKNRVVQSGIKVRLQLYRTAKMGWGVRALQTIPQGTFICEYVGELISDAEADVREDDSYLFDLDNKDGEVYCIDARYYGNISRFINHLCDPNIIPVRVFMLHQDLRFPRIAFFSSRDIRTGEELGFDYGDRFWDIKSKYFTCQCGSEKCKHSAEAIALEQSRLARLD
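G9a (20 nM) was preincubated 15 min with compound, then reacted 2 h at room temperature with 500 nM biotin-H3K9 peptide and 20 µM SAM. Monomethyl-H3K9 detected by AlphaScreen using anti-H3K9me1 antibody.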
BAZ2B block: qHTS Assay for Inhibitors of BAZ2B; Potency, µM (series often up to 114 µM), for the others: at the highest dose activity change, negative = inhibition, actives largely listed as inhibitors; Bromodomain adjacent to zinc finger domain protein 2B (Homo sapiens), Q9UIF8; actives 4.4% (n = 360,000); AlphaScreen BAZ2B-H3K14Ac peptide displacement; further: on the % scale 0 is the no-effect control and ±100 the full control effect; nearly all actives have a fitted effect of over 60% in size
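AlphaScreen luminescence quantifies BAZ2B engagement of H3K14Ac peptide; the protein and biotinylated peptide are both at 50 nM final, buffer PBS pH 7.4 with 0.01% Tween-20, all steps at room temperature.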
Starred values were filed as active, the others as inactive; ? = inconclusive; . = no result given; [ ] = remark or other dose. The call rests on the fitted dose curve; in most records, active means well fitted curve in the direction sought with a large enough effect; inconclusive means small, poorly fitted or top-dose-only effect, or another doubt; inactive means no such curve, though single readings can be large; an effect the other way counts as inactive or inconclusive. Potency means the concentration at half of the fitted maximal effect.

SMILES	VDR inh	JMJD2A Tudor inh	PLK1 PBD block	HP1b chromo inh	G9a block	BAZ2B block
O=C(Cc1cccc2ccccc12)Nc1ccc(Br)cc1C(=O)O	?	0%	-23%	27%	?	-1%
COc1ccc(N2CCN(Cc3cc(OC)c(O)c([N+](=O)[O-])c3)CC2)cc1	-12%	1µM*	-1%	16µM*	7.1µM*	50µM*
Cc1ccc(CN(C)c2nc(-c3cccnc3)nc3ccccc23)o1	-18%	-32%	-14%	24%	40µM*	-22%
CC(=O)c1cccc(Nc2nc(N3CCOCC3)nc(N3CCOCC3)n2)c1	13%	-10%	3%	0%	.	?
Cc1cccc(NC(=S)NC2CCCCC2)n1	-26%	-13%	-15%	19%	0.89µM*	-27%
COc1ccc(F)cc1S(=O)(=O)N1CCCN(S(=O)(=O)c2cc(F)ccc2OC)CC1	-4%	-11%[11.4 µM]	27µM*	-17%	3%[12.7 µM]	-20%
O=C(N/N=C(\Cc1ncc[nH]1)c1ccccc1)c1ccccc1	.	.	.	.	5%[59 µM]	-1%
COc1cccc(CN(C(=O)/C=C/c2ccco2)C2CCS(=O)(=O)C2)c1 (stereo not drawn)	3%	-19%	-12%	10%	18µM*	-29%
O=C(CCN1C(=O)c2ccccc2C1=O)CN1CCOCC1	-23%	-32%	0%	-7%	50µM*	6%
Cc1c(Cl)ccc2c(C(O)CBr)cc(-c3ccccc3)nc12 (stereo not drawn)	9%	5%	-8%	30%[57 µM]	.	.
Cn1c(-c2ccccc2Br)n[nH]c1=S	-6%	4.5µM*	-19%	-16%	.	.
CCc1cccc2c(-c3csc(=NC)n3C)c[nH]c12	-7%	-31%	?	2%	50µM*	-31%
CC(C)C(NC(=O)OCc1ccccc1)C(=O)OCC(=O)NCc1ccco1 (stereo not drawn)	4%	56µM*	-15%	-16%	-21%[59 µM]	50µM*
CCN1CCN(C(c2cccc(F)c2)c2c(O)cc(C)n(Cc3ccco3)c2=O)CC1 (stereo not drawn)	-4%	-35%	.	18%[57 µM]	?	-14%
CCOc1ccc2cc(S(=O)(=O)N3CCOCC3)ccc2c1	-3%	-2%	?	9%	4.5µM*	8%
COc1ccc(CNCC(C)NCc2ccc(OC)c(OC)c2)cc1OC (stereo not drawn)	6%	-18%	-13%	36%	-13%	-1%
O=C(Nc1ccc2nc(-c3ccco3)c(-c3ccco3)nc2c1)N1CCCCCC1	?	13µM*	24µM*	16µM*	5µM*	11µM*
CCCN(C(=O)c1cccc(-n2cccc2)c1)c1c(N)n(Cc2ccccc2)c(=O)[nH]c1=O	-9%	16µM*	?	45µM*	45µM*	50µM*
CCNc1nc(-c2ccc(Cl)cc2)cs1	-6%	-28%	-20%	-20%	?	?
CC1(C(=O)NS(=O)(=O)Cc2ccccc2C(F)(F)F)CCN1C(=O)C/C=C/c1ccccc1 (stereo not drawn)	.	.	-11%	.	.	.
C[C@H]1OC(=O)CC[C@@H]2[C@]1(C)CCC1[C@@]2(C)CC[C@@]2(C)C3CC(C)(C)CC[C@]3(CO)CC[C@]12C (stereo partly drawn)	0%	.	.	.	.	.
COc1cccc(Cn2c(=O)c(-c3ccc(F)cc3)nc3cnc(N4CCNCC4)nc32)c1	62%	.	.	.	13%[0.501 µM]	.
C#CCOCCOCCOCCNc1nc(N2CCN(C(=O)[C@H](CCCN=C(N)N)n3cc(C(N)[C@@H](C)CC)nn3)CC2)nc(N2CCN(C(=O)[C@H](CCCCN)n3cc([C@@H](N)[C@H](C)CC)nn3)CC2)n1 (stereo partly drawn)	-8%	-30%	-3%	35%	.	.
Cc1ccc(-c2n[nH]c(=S)n2/N=C/c2ccncc2)cc1	0%	?	?	-16%	1.6µM*	-12%
CCOC(=O)C(C)Sc1nc2c(c(=O)[nH]c(=O)n2C)n1C/C=C(/C)Cl (stereo not drawn)	?	?	12µM*	-80%	7.1µM*	-5%
SMILES	VDR inh	JMJD2A Tudor inh	PLK1 PBD block	HP1b chromo inh	G9a block	BAZ2B block
CCCCN(C(=O)c1c(C)noc1C)c1c(N)n(CCCC)c(=O)[nH]c1=O	-8%	-21%	-6%	20%	-18%	6%
CCOC(=O)C1=C(COC(=O)/C=C/c2ccc(OC)cc2)NC(=O)NC1C (stereo not drawn)	1%	-5%	-17%	10%	-24%	3%
Cc1ccc(C(=O)NC2(C(F)(F)F)N=C(c3ccccc3)N(C3CCCCC3)C2=O)cc1 (stereo not drawn)	-1%	-18%	.	1%	0%[59 µM]	-18%
CCOc1ccc(/C=N/n2c(C)nc3ccccc3c2=O)cc1	-89%	-15%	-7%	57%	-33%[2.33 µM]	-2%
Nc1c(Cl)ncnc1N/N=C/c1ccnc2ccccc12	14%	6%[57.1 µM]	-29%	9%	?	5%
O=C(CN1C(=O)CSc2ccc(S(=O)(=O)N3CCCC3)cc21)Nc1cccc(Cl)c1	5%	-22%	.	28%	-32%[59 µM]	-16%
O=C(Nc1cccc(C(F)(F)F)c1)Nc1cc(Cl)ccc1C(=O)O	50µM*	.	.	.	.	.
CCOc1ccc(C2C(C(N)=O)=C(C)Nc3nc(SCc4ccccc4)nn32)cc1 (stereo not drawn)	-10%	-6%	.	39%	-23%[59 µM]	?
Oc1ccccc1/C=N/n1c(-c2ccccc2)n[nH]c1=S	-24%	25µM*	-22%	-17%	1.6µM*	?
CCOc1ccc(Br)cc1CNc1ccc2c(c1)OCCO2	2%	28µM*	-2%	50µM*	-138%[59 µM]	25µM*
NC(N)=N/N=C(\N=Nc1ccccc1)c1cccc2cccnc12	-8%	?	0%	3%	.	.
COc1ccc(C(=O)Nc2ccc(N3CCCCCC3)cc2)cc1S(=O)(=O)N1CCOCC1	-15%	7.1µM*	1%	?	?	28µM*
COc1ccc2c(c1)c(=O)c(C(=O)c1ccc(C)cc1)cn2Cc1ccccc1F	-5%	-28%	.	16%	-5%[59 µM]	-28%
O=C(NNc1ccc([N+](=O)[O-])cc1)c1ccccc1Cl	3%	-19%	-15%	17%	?	-4%
O=C(O)[C@H]1CCCC[C@H]1C(=O)Nc1ccc(Nc2ccccc2)cc1	-10%	-11%	0%	13%	8.9µM*	-35%
COC(=O)c1ccc(C2C(C(=O)c3cc4ccccc4o3)=C(O)C(=O)N2CCN2CCOCC2)cc1 (stereo not drawn)	6%	0%	-15%	32%	?	-16%
Cc1ccc(NC(=O)CSc2nc3nc(C)c(Br)cc3[nH]2)cc1F	3%	-22%	-4%	25%	19%	-21%
O=[N+]([O-])c1ccc(N/N=C/c2cccc(O)c2)cc1	-4%	-20%	3%	9%	3%[2.33 µM]	?
CC(C)Oc1ccc(C(=O)CCN2CCOCC2)cc1	45µM*	3%	?	56%	.	.
